# In PubChem BioAssay (NCATS):
# A number with no mark means an inactive call. Records with an inconclusive call do not appear. Where a call stands in place of a potency, no number is given. The source made the active and inactive calls. Unless noted, calls come from the whole dose curve; as a rule, active = well fitted curve in the direction sought with a large enough effect; inconclusive = small, poorly fitted or top-dose-only effect, or another doubt; inactive = no such curve, though single readings can be large; an effect the other way counts as inactive or inconclusive. Non-standard residues stand in square brackets, D forms with d. Residues, ends and D or L forms follow the SMILES beside them. *: point of attachment. Nva = CCC[C@H](N)C(=O)O; Cbz = O=C(OCc1ccccc1)*
# How the values were obtained:
# [1] = P-glycoprotein substrates identified in KB-8-5-11 adenocarcinoma cell line, qHTS therapeutic library screen (AID 1346987); note: nearly all actives have a fitted effect of over 65% in size; note: potency is the fitted concentration of half-maximal effect
# Procedure, shortened: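 KB-8-5-11, a colchicine-selected P-gp-overexpressing KB-3-1 subline, was grown without colchicine for the assay. Cells were seeded at 500 cells/well, dosed in concentration-response and incubated 72 h at 37 degree C, 5% CO2. Viability was read by CellTiter-Glo luminescence.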
# [2] = Natriuretic polypeptide receptor (hNpr1) antagonism - Pilot counterscreen GloSensor control cell line (AID 1347045; calls by dose curve; note: series mostly up to about 38 µM)
# Procedure, shortened: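 HEK293 cGMP GloSensor cells preloaded 2 h with 2% GloSensor reagent, then compound 30 min before baseline luminescence read. Stimulated with 50 uM sodium nitroprusside, 20 min at room temperature, then read again; counterscreen for Npr1 antagonism.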
# [3] = target: Atrial natriuretic peptide receptor 1 (Homo sapiens) (UniProt P16066); test: Natriuretic polypeptide receptor (hNpr1) antagonism - Pilot screen (AID 1347049; calls by dose curve;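 note: agonist-evoked cGMP luminescence read 20 min after hNppA addition; series mostly up to about 58 µM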)
# Procedure, shortened: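 Readout is cGMP-driven firefly luciferase luminescence in HEK293 cells carrying hNpr1 and a PDE5-domain GloSensor, read before and 20 min after 0.1 nM hNppA stimulation. Cells had 2% substrate reagent for 2 h and test compound for 30 min.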
# [4] = target: Atrial natriuretic peptide receptor 2 (Homo sapiens) (UniProt P20594); test: Natriuretic polypeptide receptor (hNpr2) antagonism - Pilot subtype selectivity assay (AID 1347050; calls by dose curve)
# Procedure, shortened: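 Pilot selectivity screen against hNpr2: HEK293 cGMP-sensor cells are treated with LOPAC1280 compounds, then with hNppC peptide at 1 nM final. The cGMP-driven luminescence change over 20 min at room temperature is the read-out.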
# [5] = NS1 protein of Zika virus - qHTS assay to identify small molecule inhibitors in human HEK 293 cells (AID 1347053); note: nearly all actives have a fitted effect of over 55% in size; note: potency is the fitted concentration of half-maximal effect
# Procedure, shortened: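 HEK 293; 20 h pre-culture, 37 C/5% CO2; cpd 1 h pre-infection; ZIKV MR766, MOI = 0.5, 24 h, 37 C; TR-FRET NS1 readout (two anti-NS1 Abs); norm. to no-virus vs infected.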
# [6] = target: Parathyroid hormone/parathyroid hormone-related peptide receptor (Homo sapiens) (UniProt Q03431); test: qHTS for PTHR1 Agonists: Optimization Screen against the NCGC LOPAC library (AID 1347079);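 note: GloSensor cAMP luminescence in HEK-293 GP2 cells expressing human PTHR1 with IBMX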
# Procedure, shortened: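 Agonist readout: GloSensor cAMP luminescence, read after 15 min at room temperature. HEK-293-derived GP2 line carries PTHR1; compounds tested as a titration for 1 hr at 37C in presence of IBMX. M-PTH (1-15) served as control.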
# [7] = qHTS of pediatric cancer cell lines to identify multiple opportunities for drug repurposing: Primary screen for DAOY cells (AID 1347090); note: nearly all actives have a fitted effect of over 55% in size; note: potency is the fitted concentration of half-maximal effect
# Procedure, shortened: (§1)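 Cell viability, CellTiter-Glo luminescence; 500-1,000 cells/well, 8- or 11-point titration, 48 h compound exposure at 37 degrees C, 5% CO2. Controls: DMSO neutral, bortezomib 2.3 µM final as positive.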
# [8] = qHTS of pediatric cancer cell lines to identify multiple opportunities for drug repurposing: Primary screen for A673 cells (AID 1347092); note: nearly all actives have a fitted effect of over 45% in size; note: potency is the fitted concentration of half-maximal effect
# Procedure, shortened: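 Cell viability of A673 measured by CellTiter-Glo ATP luminescence after 48 hours compound exposure. Dilution series spanned 0.78 nM to 46 µM (MIPE, 11-point) or 0.59 nM to 46 µM (NPC, 8-point); bortezomib 2.3 uM positive control.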
# [9] = qHTS of pediatric cancer cell lines to identify multiple opportunities for drug repurposing: Primary screen for SK-N-MC cells (AID 1347093); note: potency is the fitted concentration of half-maximal effect
# Procedure, shortened: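 Metabolically active cells were quantified by ATP-dependent luminescence (CellTiter-Glo, 15 min at room temperature) following 48 h treatment. Cells had been plated at 500-1,000 per well and settled for 5 h beforehand.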
# [10] = qHTS of pediatric cancer cell lines to identify multiple opportunities for drug repurposing: Primary screen for U-2 OS cells (AID 1347096); note: nearly all actives have a fitted effect of over 50% in size; note: potency is the fitted concentration of half-maximal effect
# Procedure, shortened: (§2)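 Cells (500-1,000/well) rested 5 h, then received compounds for 48 h; metabolically active cells were measured by CellTiter-Glo luminescence. Final concentrations spanned up to 46 µM (MIPE, 11-point) or 0.59 nM-46 µM (NPC, 8-point) in primary screens, 11-point in follow-ups.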
# [11] = qHTS of pediatric cancer cell lines to identify multiple opportunities for drug repurposing: Primary screen for NB1643 cells (AID 1347099); note: nearly all actives have a fitted effect of over 50% in size; note: potency is the fitted concentration of half-maximal effect
# Procedure, shortened: (§3)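 500-1,000 cells/well; 5 h pre-incubation 37 °C/5% CO2; compound pinned; 48 h; CellTiter-Glo, 15 min RT; luminescence. MIPE 11-pt from 0.78 nM, NPC 8-pt from 0.59 nM final. Bortezomib 2.3 µM final as positive control.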
# [12] = qHTS of pediatric cancer cell lines to identify multiple opportunities for drug repurposing: Primary screen for LAN-5 cells (AID 1347100); note: potency is the fitted concentration of half-maximal effect
# Procedure, shortened: as §2
# [13] = qHTS of pediatric cancer cell lines to identify multiple opportunities for drug repurposing: Primary screen for BT-12 cells (AID 1347101); note: nearly all actives have a fitted effect of over 25% in size; note: potency is the fitted concentration of half-maximal effect
# Procedure, shortened: as §2
# [14] = qHTS of pediatric cancer cell lines to identify multiple opportunities for drug repurposing: Primary screen for Rh18 cells (AID 1347102); note: nearly all actives have a fitted effect of over 65% in size; note: potency is the fitted concentration of half-maximal effect
# Procedure, shortened: as §2
# [15] = qHTS of pediatric cancer cell lines to identify multiple opportunities for drug repurposing: Primary screen for TC32 cells (AID 1347089); note: nearly all actives have a fitted effect of over 60% in size; note: potency is the fitted concentration of half-maximal effect
# Procedure, shortened: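 Luminescent ATP read-out (CellTiter-Glo) of metabolically active TC32 cells after 48 h exposure. Concentration-response curves came from 11-point (MIPE, 0.78 nM–46 µM) or 8-point (NPC, 0.59 nM–46 µM) primary titrations; follow-up used 11 points.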
# [16] = qHTS of pediatric cancer cell lines to identify multiple opportunities for drug repurposing: Primary screen for SJ-GBM2 cells (AID 1347091); note: potency is the fitted concentration of half-maximal effect
# Procedure, shortened: as §1
# [17] = qHTS of pediatric cancer cell lines to identify multiple opportunities for drug repurposing: Primary screen for BT-37 cells (AID 1347094); note: potency is the fitted concentration of half-maximal effect
# Procedure, shortened: as §3
# [18] = qHTS of pediatric cancer cell lines to identify multiple opportunities for drug repurposing: Primary screen for Saos-2 cells (AID 1347097); note: nearly all actives have a fitted effect of over 40% in size; note: potency is the fitted concentration of half-maximal effect
# Procedure, shortened: as §3
# [19] = qHTS of pediatric cancer cell lines to identify multiple opportunities for drug repurposing: Primary screen for SK-N-SH cells (AID 1347098); note: nearly all actives have a fitted effect of over 65% in size; note: potency is the fitted concentration of half-maximal effect
# Procedure, shortened: as §2
# [20] = qHTS of pediatric cancer cell lines to identify multiple opportunities for drug repurposing: Primary screen for NB-EBc1 cells (AID 1347095); note: potency is the fitted concentration of half-maximal effect
# Procedure, shortened: as §3
# Parathyroid hormone/parathyroid hormone-related peptide receptor (Homo sapiens), sequence (Q03431 whole entry, looked up): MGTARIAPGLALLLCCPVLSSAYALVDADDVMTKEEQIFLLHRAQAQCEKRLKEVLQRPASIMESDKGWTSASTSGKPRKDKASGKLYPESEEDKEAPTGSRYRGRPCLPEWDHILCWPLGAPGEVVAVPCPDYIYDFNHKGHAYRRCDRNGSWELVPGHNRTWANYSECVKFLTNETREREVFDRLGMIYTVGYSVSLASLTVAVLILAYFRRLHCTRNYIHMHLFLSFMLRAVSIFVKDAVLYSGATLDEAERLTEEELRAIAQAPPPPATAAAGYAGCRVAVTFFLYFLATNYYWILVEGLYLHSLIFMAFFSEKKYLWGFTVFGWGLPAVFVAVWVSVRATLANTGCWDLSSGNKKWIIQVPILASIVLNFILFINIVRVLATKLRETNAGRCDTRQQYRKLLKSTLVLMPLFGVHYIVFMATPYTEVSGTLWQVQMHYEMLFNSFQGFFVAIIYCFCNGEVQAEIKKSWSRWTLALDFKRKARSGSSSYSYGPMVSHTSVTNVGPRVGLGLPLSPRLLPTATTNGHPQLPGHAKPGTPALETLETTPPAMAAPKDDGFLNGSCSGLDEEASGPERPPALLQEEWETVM
# Atrial natriuretic peptide receptor 2 (Homo sapiens), sequence (P20594 whole entry, looked up): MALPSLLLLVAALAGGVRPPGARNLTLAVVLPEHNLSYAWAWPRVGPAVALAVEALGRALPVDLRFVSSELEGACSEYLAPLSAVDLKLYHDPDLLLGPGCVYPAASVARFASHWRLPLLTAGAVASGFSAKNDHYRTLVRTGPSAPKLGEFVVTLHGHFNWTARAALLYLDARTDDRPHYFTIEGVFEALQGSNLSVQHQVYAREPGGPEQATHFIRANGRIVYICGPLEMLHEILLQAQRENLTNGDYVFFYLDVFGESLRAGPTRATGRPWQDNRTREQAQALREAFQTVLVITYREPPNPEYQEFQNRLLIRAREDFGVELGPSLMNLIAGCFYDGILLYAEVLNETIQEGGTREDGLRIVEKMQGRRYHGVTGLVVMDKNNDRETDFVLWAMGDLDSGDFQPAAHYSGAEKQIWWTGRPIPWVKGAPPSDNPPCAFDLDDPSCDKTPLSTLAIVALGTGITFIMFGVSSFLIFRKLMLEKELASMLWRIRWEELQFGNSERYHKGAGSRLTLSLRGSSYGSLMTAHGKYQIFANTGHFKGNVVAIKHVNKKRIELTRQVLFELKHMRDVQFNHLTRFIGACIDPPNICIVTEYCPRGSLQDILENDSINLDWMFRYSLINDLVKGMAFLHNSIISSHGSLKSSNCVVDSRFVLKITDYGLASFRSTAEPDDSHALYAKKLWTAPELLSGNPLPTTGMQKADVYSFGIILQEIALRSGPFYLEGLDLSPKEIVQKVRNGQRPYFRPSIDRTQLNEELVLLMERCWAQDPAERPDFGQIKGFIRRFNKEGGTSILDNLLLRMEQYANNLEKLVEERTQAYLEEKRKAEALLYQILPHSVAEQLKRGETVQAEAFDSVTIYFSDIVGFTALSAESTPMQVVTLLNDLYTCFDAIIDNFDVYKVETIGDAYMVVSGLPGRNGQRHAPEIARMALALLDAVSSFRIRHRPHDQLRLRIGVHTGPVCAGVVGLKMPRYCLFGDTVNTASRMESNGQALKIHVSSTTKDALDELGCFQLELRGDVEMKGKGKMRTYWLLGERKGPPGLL
# Atrial natriuretic peptide receptor 1 (Homo sapiens), sequence (P16066 whole entry, looked up): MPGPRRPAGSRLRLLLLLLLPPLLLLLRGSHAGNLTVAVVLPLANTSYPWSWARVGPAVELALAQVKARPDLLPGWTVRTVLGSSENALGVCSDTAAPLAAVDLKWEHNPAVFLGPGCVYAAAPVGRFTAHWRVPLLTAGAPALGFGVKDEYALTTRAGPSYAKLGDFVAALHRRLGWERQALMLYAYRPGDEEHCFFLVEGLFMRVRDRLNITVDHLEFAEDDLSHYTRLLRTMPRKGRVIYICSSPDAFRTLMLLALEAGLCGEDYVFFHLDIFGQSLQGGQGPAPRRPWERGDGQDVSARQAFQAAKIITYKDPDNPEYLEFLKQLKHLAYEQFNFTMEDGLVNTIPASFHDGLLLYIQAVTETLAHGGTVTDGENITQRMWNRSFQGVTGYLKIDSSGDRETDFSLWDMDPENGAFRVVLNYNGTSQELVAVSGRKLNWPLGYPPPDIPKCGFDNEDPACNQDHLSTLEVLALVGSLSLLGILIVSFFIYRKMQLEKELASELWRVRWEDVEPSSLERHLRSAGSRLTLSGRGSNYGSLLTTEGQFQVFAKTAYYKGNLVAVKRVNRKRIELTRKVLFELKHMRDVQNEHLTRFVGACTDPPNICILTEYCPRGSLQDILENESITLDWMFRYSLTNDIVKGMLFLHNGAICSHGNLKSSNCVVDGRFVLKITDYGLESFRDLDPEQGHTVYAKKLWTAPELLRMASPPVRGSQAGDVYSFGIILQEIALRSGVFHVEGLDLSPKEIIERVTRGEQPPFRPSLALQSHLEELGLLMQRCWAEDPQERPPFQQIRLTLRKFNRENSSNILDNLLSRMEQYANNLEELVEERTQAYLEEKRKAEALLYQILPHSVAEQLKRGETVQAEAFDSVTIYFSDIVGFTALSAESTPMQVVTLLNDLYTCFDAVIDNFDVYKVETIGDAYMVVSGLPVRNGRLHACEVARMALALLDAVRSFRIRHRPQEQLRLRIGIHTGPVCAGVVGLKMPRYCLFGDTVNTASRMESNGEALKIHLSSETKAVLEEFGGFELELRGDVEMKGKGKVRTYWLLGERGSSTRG
Structure (SMILES),Potency [1],outcome [2],outcome [3],outcome [4],Potency [5],outcome [6],Potency [7],Potency [8],Potency [9],Potency [10],Potency [11],Potency [12],Potency [13],Potency [14],Potency [15],Potency [16],Potency [17],Potency [18],Potency [19],Potency [20]
O=c1[nH]c(=O)n([C@H]2C[C@@H](O)[C@@H](CO)O2)cc1C=CBr,inactive,inactive,inactive,inactive,inactive,inactive,inactive,inactive,inactive,inactive,inactive,inactive,inactive,inactive,–,–,–,–,–,–
CN[C@H](CC(C)C)C(=O)N[C@H]1C(=O)N[C@@H](CC(N)=O)C(=O)N[C@@H]2C(=O)N[C@H]3C(=O)N[C@H](C(=O)N[C@H](C(=O)O)c4cc(O)cc(O)c4-c4cc3ccc4O)[C@H](O)c3ccc(c(Cl)c3)Oc3cc2cc(c3O[C@@H]2O[C@H](CO)[C@@H](O)[C@H](O)[C@@H]2O[C@H]2C[C@](C)(N)[C@H](O)[C@H](C)O2)Oc2ccc(cc2Cl)[C@H]1O,inactive,inactive,inactive,inactive,inactive,inactive,inactive,inactive,inactive,inactive,inactive,inactive,inactive,inactive,inactive,inactive,inactive,inactive,inactive,–
C#CCC(Cc1cnc2nc(N)nc(N)c2n1)c1ccc(C(=O)N[C@@H](CCC(=O)O)C(=O)O)cc1 (stereo not given in full),41.8 nM (active),–,–,–,132 nM (active),–,118 nM (active),29.6 nM (active),23.5 nM (active),inactive,–,–,48.5 nM (active),inactive,37 nM (active),118 nM (active),54.4 nM (active),inactive,–,372 nM (active)
COc1cc(OC)cc(-c2ccc3ncc4ccc(=O)n(-c5ccc(N6CCNCC6)c(C(F)(F)F)c5)c4c3c2)c1,7430 nM (active),–,–,–,11800 nM (active),–,2960 nM (active),935 nM (active),1320 nM (active),14800 nM (active),11800 nM (active),2640 nM (active),19300 nM (active),14800 nM (active),18600 nM (active),4180 nM (active),15300 nM (active),13200 nM (active),7640 nM (active),3720 nM (active)
COC(=O)[C@H](CCCN=C(N)N)NS(=O)(=O)c1ccc(C)cc1,inactive,–,–,–,inactive,–,inactive,inactive,inactive,inactive,inactive,inactive,inactive,inactive,inactive,inactive,inactive,–,–,inactive
CCC[C@@H](C=O)NC(=O)[C@H](CC(C)C)NC(=O)[C@H](CC(C)C)NC(=O)OCc1ccccc1 (Cbz-Leu-Leu-[Nva]-aldehyde),7430 nM (active),–,–,–,3320 nM (active),–,935 nM (active),590 nM (active),105 nM (active),2350 nM (active),469 nM (active),935 nM (active),2170 nM (active),2350 nM (active),3700 nM (active),296 nM (active),1220 nM (active),–,1360 nM (active),372 nM (active)
C=CC1=C(C(=O)O)N2C(=O)[C@@H](NC(=O)C(=NO)c3csc(N)n3)[C@H]2SC1,inactive,–,–,–,inactive,–,inactive,inactive,inactive,inactive,inactive,inactive,inactive,inactive,inactive,inactive,inactive,inactive,inactive,inactive
CN(N=O)C(=O)N[C@H]1C(O)OC(CO)[C@@H](O)[C@H]1O (stereo not given in full),inactive,–,–,–,inactive,–,inactive,inactive,inactive,inactive,inactive,inactive,inactive,inactive,inactive,inactive,inactive,inactive,inactive,inactive
Nc1cccc2c1C(=O)N(C1CCC(=O)NC1=O)C2=O (stereo not given),inactive,–,–,–,inactive,–,inactive,inactive,inactive,inactive,inactive,inactive,–,inactive,inactive,inactive,inactive,–,inactive,inactive
CC(=O)OCC(=O)[C@@]12N=C(C)O[C@H]1C[C@H]1[C@@H]3CCC4=CC(=O)C=C[C@]4(C)[C@@H]3[C@@H](O)C[C@@]12C,inactive,–,–,–,inactive,–,inactive,inactive,inactive,inactive,inactive,inactive,inactive,inactive,inactive,inactive,inactive,inactive,inactive,inactive
O=C(O)C(=O)Nc1cccc(C2=NN=N[N]2)c1,inactive,–,–,–,inactive,–,inactive,inactive,inactive,inactive,inactive,inactive,inactive,inactive,inactive,inactive,inactive,inactive,inactive,inactive
COC1=C(OC)C(=O)C(CC=C(C)CCC=C(C)CCC=C(C)CCC=C(C)CCC=C(C)CCC=C(C)CCC=C(C)CCC=C(C)CCC=C(C)CCC=C(C)C)=C(C)C1=O,inactive,–,–,–,inactive,–,inactive,inactive,inactive,inactive,inactive,inactive,inactive,inactive,inactive,inactive,inactive,inactive,inactive,inactive
